Compounds with a hit are over-represented: about 19% of the library has one in this group of screens.
TDP1 cell noCPT: qHTS for Inhibitors of human tyrosyl-DNA phosphodiesterase 1 (TDP1): qHTS in cells in absence of CPT | Potency, µM (titrated, usually from 46.2 µM), usual class: inhibitors | actives 15% (n = 420,000) | DT40 Tdp1-/- hTDP1 cells, no CPT, ATP luminescence, 48 h | AID 686978, 2013; also: nearly all actives have a fitted effect of over 55% in size
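Luminescent ATP content (CellTiter-Glo) served as the growth readout. Knockout chicken DT40 cells expressing human TDP1 were exposed to compounds without camptothecin for a minimum 48 hr at 37 °C.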
DT40 TDP1 CPT: DT40-hTDP1 cell growth loss with CPT; Potency, µM (titrated, usually from 46.2 µM), usual class: inhibitors; actives 12% (n = 420,000); chicken DT40 Tdp1-/-;hTDP1 cells + 20 nM CPT, ATP luminescence, 48 h; also: nearly all actives have a fitted effect of over 55% in size
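Chicken DT40 Tdp1-/- cells complemented with human TDP1, 400 cells/well, exposed to compounds plus 20 nM camptothecin for at least 48 h at 37 C; viability read as ATP content by CellTiter-Glo luminescence.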
IL-1B inflam inh: inhibitors of inflammasome signaling (IL-1 beta secretion); activity change, % at 57.5 µM; actives 4.7% (n = 360,000); THP-1 LPS/ATP IL-1B secretion, AlphaLISA, 16 h; active compounds read low; in the data active = activity change below about -50%; inconclusive = mostly about -30% to -49%
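THP-1 cells pretreated 1 hr with compounds (up to 57.5 uM final), then stimulated with LPS (250 ng/mL final) plus ATP (1.25 mM final); secreted IL-1B measured by AlphaLISA after 16 hr, decreased signal indicating inhibition.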
HT1080-NT tox: kills 2HG-producing HT-1080-NT fibrosarcoma cells | HT-1080-NT fibrosarcoma viability, CellTiter-Glo ATP luminescence, 48 h | Potency, µM (top dose mostly 46.1 µM), usual class: cytotoxic | actives 1.6% (n = 360,000) | AID 686970;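 also: NT is the 2HG producing partner of a matched IDH1 knockdown line; nearly all actives have a fitted effect of over 55% in size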
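Viability of the 2HG-overproducing fibrosarcoma line after 48 hours of compound exposure at 37 degrees C was determined by luminescence with CellTiter-Glo, and concentration-effect curves were then fitted and categorized.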
HT1080 IDH1KD tx: kills HT-1080 cells with IDH1 knockdown; HT-1080 IDH1 knockdown viability, ATP luminescence, 48 h; Potency, µM (top dose mostly 46.1 µM), hits mostly cytotoxic; actives 2% (n = 360,000); AID 686971
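Using the IDH1-knockdown HT-1080 line run in the same batch and compound series as the NT line, viability after 48 h at 37 °C was determined by CellTiter-Glo luminescence and expressed as % activity.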
Numbers stand for hits; . = inactive; ? = inconclusive; / = no result given; [ ] = another dose, or the depositor's remark. Unless noted, calls follow the shape of the dose curve; as a rule, active = well fitted curve in the direction sought with a large enough effect; inconclusive = small, poorly fitted or top-dose-only effect, or another doubt; inactive = no such curve, though single readings can be large; an effect the other way counts as inactive or inconclusive.

SMILES | TDP1 cell noCPT | DT40 TDP1 CPT | IL-1B inflam inh | HT1080-NT tox | HT1080 IDH1KD tx
CCCCCCCCCCCC1N=C(N)NC(CCCO)=C1C(=O)OC (stereo not drawn) | 3.66µM | 5.8µM | ? | . | .
O=C(CNC(=O)c1ccc(S(=O)(=O)N2CCCC2)cc1)N/N=C/c1c(Cl)cccc1Cl | ? | ? | -58 | . | ?
Cc1ccnc(NC(c2ccsc2)c2ccc3ccc(C)nc3c2O)c1 (stereo not drawn) | ? | . | -84 | ? | 15µM
CSc1ncccc1C(=O)NC1CCCc2c1cnn2-c1ccc(C)c(C)c1 (stereo not drawn) | 7.3µM | 8.2µM | . | ? | .
Cc1noc(C)c1-c1ccc(C(=O)Nc2ccccc2)c2occc12 | ? | 25.9µM | . | . | ?
COc1ccccc1C(=O)C1CCCN(C(=O)c2ccc(Cl)cc2)C1 (stereo not drawn) | 16µM | ? | . | . | .
CCOc1ccc(S(=O)(=O)NCCC(=O)NCc2ccncc2)cc1 | . | . | . | . | .
O=S(=O)(Nc1ccc(OC(F)F)cc1)c1ccc(-c2ccon2)s1 | ? | . | . | . | .
COc1ccc(NC(=O)CSC2=C(C#N)C(c3ccco3)C3=C(CCCC3=O)N2)c(OC)c1 (stereo not drawn) | . | . | . | . | .
C=CCOC(=O)/C(=C/c1cccc2ccccc12)NC(=O)c1ccccc1 | 23.1µM | 29.1µM | . | . | .
CCOc1ccc(CNS(=O)(=O)c2cc3c(cc2C)NC(=O)CO3)cc1OC | . | . | / | / | /
CC(C)c1nc(C(=O)N2CCc3c([nH]c4ccccc34)C2c2ccccn2)cs1 (stereo not drawn) | . | . | -64 | . | .
CC1(C)CC2CN(C(=O)Cc3ccccc3)C(C)(C2)C1 (stereo not drawn) | 16.4µM | ? | . | . | .
CCc1noc(C)c1C(=O)OCC(=O)Nc1ccc(F)cc1Cl | ? | . | . | . | .
COc1ccc(C[C@](C)(N)C(=O)O)cc1OC | 2.3µM | . | . | ? | .
COCCCNc1ccn2nc(-c3cccc(OCc4ccccc4)c3)cc2n1 | 7.3µM | ? | . | ? | ?
CNc1snc(C)c1C(=O)OC(C)C(=O)c1ccc(F)cc1 (stereo not drawn) | 21µM | 18µM | . | . | .
CC1C/C(=N\NC(=S)NCc2ccccc2)CC(C)(C)C1 (stereo not drawn) | 26µM | ? | . | . | .
CCOC(=O)C1=C(O)/C(=C/c2cccc(OC)c2O)N=C1C | . | ? | . | . | .
O=C(CCC(=O)N/N=C/c1ccc(Br)s1)NCc1ccccc1 | ? | ? | . | . | .
Cc1ccc(OCC(=O)N/N=C\c2cccs2)c([N+](=O)[O-])c1 | . | . | . | . | .
Cc1nn(C)cc1CN1CCOc2ccc(CN3CCC(Oc4cccnc4)CC3)cc2C1 | ? | .[9.04 µM] | / | / | /
CC(C)CCNC(=O)c1ccc(CSCc2cccc(F)c2)o1 | . | ? | -63 | . | .
O=C1CC(NS(=O)(=O)c2ccc([N+](=O)[O-])cc2)CN1c1ccc(Cl)cc1 (stereo not drawn) | 16µM | ? | . | . | .
CCNc1ccc(Br)cc(C(=O)/C=C/c2c(Cl)cccc2Cl)c1=O | 4.6µM | 5.2µM | -96 | ? | ?
SMILES | TDP1 cell noCPT | DT40 TDP1 CPT | IL-1B inflam inh | HT1080-NT tox | HT1080 IDH1KD tx
COc1cc(C2c3c(-c4ccccc4O)n[nH]c3C(=O)N2Cc2ccco2)ccc1OCC(C)C (stereo not drawn) | 18µM | ? | / | / | /
Cc1cc(N2CCN(c3ccccc3)CC2)n2cc(-c3ccccc3)nc2n1 | 10.3µM | ? | -68.1 | . | .
OCCN1CCN(CC(O)COCCOc2ccc(Br)cc2)CC1 (stereo not drawn) | 23µM | ? | . | . | .
COc1cccc(-c2ccc3ncnc(NCc4cnc(C)cn4)c3c2)c1 | 14.6µM | 23.1µM | / | / | /
O=C(O)/C=C/c1cn(-c2ccccc2)nc1-c1ccc2c(c1)OCCO2 | ? | . | . | . | .
O=C(Nc1ccccc1C(=O)Nc1ccc(Cl)cc1)c1cccnc1 | . | . | ? | . | .

Assay outcomes deposited in PubChem BioAssay by National Center for Advancing Translational Sciences (NCATS).
